Drawing on PubChem BioAssay (NCI), this text covers growth for 39 compounds.

“And” between values parts separate entries of the source, which are not always exact repeats. Identical values can stand only once. Compounds without any hit were thinned out: in the full panel of roughly 83,000, 20% have a hit.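 96-well plates, one dose, 48 hours. Percent growth reported; active if below 10.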 Values without a mark were called inactive. The source made the active and inactive calls.

One assay deals with NCI-H226 lung. The assay can be described thus: NCI-60 one-dose screen, 48 h (100 = growth as untreated, 0 = no growth, -100 = all killed). As to conditions: 10 µM unless noted.
With `Cc1nc(Nc2ncc(C(=O)Nc3c(C)cccc3Cl)s2)cc(N2CCN(CCO)CC2)n1`, the growth is 31.9% and 45.6%.
Same read-out and setting: next, `COc1ccc(-c2ccc(-c3ccc(C(=N)N)cn3)s2)cc1Cl`: 88.1%; `CNC(=O)c1cc(Oc2ccc3nc(NC(=O)Nc4ccc(C(F)(F)F)cc4)sc3c2)ccn1`: 85.6%.
On the same count and under the same terms, next, `COc1ccc(CCNC(=O)COc2cc3c(Nc4ccc(F)c(Cl)c4)ncnc3cc2OC)cc1OC`: 98.5%.
Still for that read-out and setting: under `Cc1ccc(S(=O)(=O)Nc2cc(Sc3ccccc3)c(O)c3ccccc23)cc1` stands 96%; under `Nc1nc(Nc2cccnc2)sc1C(=O)c1ccccc1F`, 24.4%.
For `O=C(Cn1cc(CN2CCN(c3ccnc4cc(Cl)ccc34)CC2)nn1)Nc1cccc([N+](=O)[O-])c1`, the growth is 86.3%.
The same measure, in the same setting: next, `CCOc1nc(-c2ccccc2)cc2c(O)c(C(=O)N/N=C/c3ccc(N(C)C)cc3)[nH]c(=O)c12`: 97.1%.

A further assay concerns NCI-H322M lung. The description is as above. The conditions noted are these: 10 µM unless noted.
Turning to `C=C[C@]1(C)C=C2CC[C@@H]3C(C)(C)C(=O)CC[C@@]3(C)[C@@H]2CC1`, the growth is 77%.
Still for that read-out and setting: under `CN(C)CC1(C)Cc2ccsc2C1O` (configuration not stated) stands 119%; under `CCN(CC)/C([O-])=c1\cccc\c1=C1\N=C(c2ccccc2)N=C1[n+]1ccc(-c2ccccc2)cc1`, 100%; under `Cc1oc2c(Cc3ccc(NC(=O)c4ccc(Cl)cc4)cc3)ncnc2c1C(=O)NO`, 93.1%.
On the same count and under the same terms, next, `COc1cc(CNC(=O)CCCC/C=C/C(C)C)ccc1O`: 124% and 88.7%; `CC1=C2[C@@H](CC1)[C@]1(C)O[C@@](C(C)C)(C[C@H]1OC(=O)CO)[C@H]2OC(=O)C1CC1c1ccccc1` (some centres not stated): 84.7%; `O=C1OCC2=C1C(c1cccc(C(F)(F)F)c1)c1cc3c(cc1N2CCO)CCC3` (configuration not stated): 45%.
`COc1ccc(/C=N/C2=C(C#N)C(c3ccccc3)c3c(ccc4ccccc34)O2)cc1` (configuration not stated): the growth is 40.9%.
Take `O=C(CCl)N(O)c1ccc(/C=C/c2ccccc2)cc1`: the growth is 99.5% and 91.5%.
The same measure, in the same setting: under `N#C/C(=C\c1ccc(Br)cc1)n1nnc2c(F)cccc21` stands 0.929% (active).
As to `O=C(/C=C/c1ccccc1)c1cccs1`, the growth was 106%.
Still for that read-out and setting: next, `COc1ccc(Nc2nn3c(SCC(=O)c4ccc(C)cc4)nnc3s2)cc1`: 86.2%.
Regarding `CN(Cc1ccccc1)c1nc(Cl)c(C2CC(c3ccc4c(c3)OCO4)=NN2c2cc(Cl)cc(Cl)c2)s1` (configuration not stated), the growth is 99.9%.
On the same count and under the same terms, under `Cc1nnc(NS(=O)(=O)c2ccc(N=Nc3ccc(N)nc3N)cc2)s1` stands 114% and 92.8%.
As for `CC[C@H](C)[C@H](NC(=O)[C@H](CCCCN)NC(=O)[C@H](CCCCN)NC(=O)[C@@H](NC(=O)[C@@H](NC(=O)[C@@H](N)Cc1cnc[nH]1)[C@@H](C)CC)[C@@H](C)CC)C(=O)N[C@@H](CCCNC(=N)N)C(=O)N[C@H](C(=O)N[C@@H](Cc1c[nH]c2ccccc12)C(=O)N[C@@H](Cc1ccc(O)cc1)C(=O)N[C@@H](CCCNC(=N)N)C(=O)N[C@@H](CCCCN)C(=O)N[C@@H](C)C(=O)N[C@@H](Cc1c[nH]c2ccccc12)C(=O)N[C@@H](Cc1cnc[nH]1)C(=O)N[C@H](C(=O)N[C@@H](CC(C)C)C(=O)NCC(=O)N[C@@H](CCCCN)C(=O)N[C@H](C(N)=O)C(C)C)C(C)C)[C@@H](C)O`, the growth was 25.1%.
The same measure, in the same setting: next, `O=S(=O)(Nc1cc(Sc2cccc3cccnc23)c(O)c2ccccc12)c1ccc(F)cc1`: 31.7%; `COc1ccc2c(c1)CCNC21C(=O)Nc2c(Br)cc(Br)cc21` (configuration not stated): 90.3%; `CCCn1nc(C(=O)N2CCCCC2)c2c1CCC(N1CCC(c3ccncc3)CC1)C2` (configuration not stated): 108%.
Same read-out and setting: next, `C=C1C(=O)O[C@@H]2[C@H]3[C@H](COC(C)=O)[C@@H](OC(C)=O)C[C@H]3C(=C)[C@@H](O)C[C@@H]12`: 102%.
The same measure, in the same setting: under `CC(=O)N1N=C(c2ccc(F)cc2)CC1c1sc(N(C)Cc2ccccc2)nc1Cl` (configuration not stated) stands 99.6%; under `O=C(/C=C/c1ccc([N+](=O)[O-])cc1)c1ccccc1`, 102%; under `COc1ccc(C(CC(=O)c2ccc3c(c2)OCO3)C(=O)O)cc1OC` (configuration not stated), 107% and 96.1%.
As to `CCN1CCN(CC(=O)Nc2nc3ccc(NCc4ccc(C)cc4)cc3s2)CC1`, the growth was 87.6%.
Still for that read-out and setting: next, `Clc1cccc(Nc2ncnc3ccc(-c4cncc(-n5cnnn5)c4)cc23)c1`: 15.2%; `CCc1c2c(nc3ccc(OCc4ccc(B5OC(C)(C)C(C)(C)O5)cc4)cc13)-c1cc3c(c(=O)n1C2)COC(=O)[C@]3(O)CC`: 6.44% (active).
The same measure, in the same setting: next, `COc1ccc(/C=N\Nc2nc(SCC(C)C)nc(-c3ccc(OC)cc3)c2C#N)cc1`: 22.5%; `COc1cc2nc3cc([N+](=O)[O-])ccc3c(NCCNCC(C)(C)O)c2cc1OC`: -3.78% (active); `COc1ccc(C(=O)c2ccc(OC)c(OC)c2OC)cc1`: 59%.
Still for that read-out and setting: under `N=C1/C(=C2\NC3C=CC=CC3S2)C(c2ccc(Cl)cc2)C2C(=O)N(c3ccccc3)C(=S)N12` (configuration not stated) stands 101%; under `CC1=CC(C)(C)NC(=S)N1c1ccc(Cl)cc1`, 98.2%; under `Cc1nn(-c2nc(-c3cc4ccccc4oc3=O)cs2)c(C)c1N=Nc1ccccc1`, 97.3%.
For the compound `Cc1nc(Nc2ncc(C(=O)Nc3c(C)cccc3Cl)s2)cc(N2CCN(CCO)CC2)n1`, the growth was 0.803% (active).
For `COc1ccc(-c2ccc(-c3ccc(C(=N)N)cn3)s2)cc1Cl`, the growth was -97.1% (active).
Still for that read-out and setting: next, `CNC(=O)c1cc(Oc2ccc3nc(NC(=O)Nc4ccc(C(F)(F)F)cc4)sc3c2)ccn1`: 80.5%; `COc1ccc(CCNC(=O)COc2cc3c(Nc4ccc(F)c(Cl)c4)ncnc3cc2OC)cc1OC`: 27.3%; `Cc1ccc(S(=O)(=O)Nc2cc(Sc3ccccc3)c(O)c3ccccc23)cc1`: 102%.
Same read-out and setting: next, `Nc1nc(Nc2cccnc2)sc1C(=O)c1ccccc1F`: 54.7%; `O=C(Cn1cc(CN2CCN(c3ccnc4cc(Cl)ccc34)CC2)nn1)Nc1cccc([N+](=O)[O-])c1`: 91.9%; `CCOc1nc(-c2ccccc2)cc2c(O)c(C(=O)N/N=C/c3ccc(N(C)C)cc3)[nH]c(=O)c12`: 113%.
